Screens (PubChem BioAssay)
LASV entry inh = qHTS for Inhibitors of binding or entry into cells for Lassa Virus. Lassa virus pseudotype entry inhibition, cell reporter. actives 1.2% (n = 300,000). Potency, µM (titrated, usually from 37.9 µM), hits mostly inhibitors. AID 540256, 2011; calls by dose curve; tested in HEK293 cells; also: nearly all actives have a fitted effect of over 50% in size
FMDV antiviral = High Throughput Screening for Foot and Mouth Disease Virus Antivirals; actives 1.2% (n = 410,000); Potency, µM (top dose mostly 57.9 µM), usual class: inhibitors; FMDV antiviral cell-based qHTS; calls by dose curve; tested in HEK293T cells; also: read-out not given here; nearly all actives have a fitted effect of over 45% in size
HCV inhibitor = qHTS Assay for Inhibitors of Hepatitis C Virus (HCV); Huh7.5.1 HCVcc-Cre infection, luciferase reporter, 44 h; Potency, µM (doses to about 41.8 µM), usual class: inhibitors; actives 3.4% (n = 340,000); active = well fitted inhibition curve with a large enough effect; inconclusive = small, poorly fitted or top-dose-only effect, or another doubt; inactive = no such curve, though single readings can be large or run the other way
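Infectious HCV cell culture screen: compound-treated cells (1,000/well, pre-plated 4 h) are infected with HCVcc-Cre at roughly 0.5 moi and grown 44 h. Infection is quantified by luciferase signal after 15 min substrate incubation at room temperature.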
HCMV antiviral = qHTS Assay for inhibitors of the human cytomegalovirus (HCMV); HFF cells, HCMV-luciferase reporter, 72 h; hits give low values; activity change, negative = inhibition, % at 57.5 µM; actives 4.5% (n = 410,000); AID 1259415, 2018; in the data active = activity change below about -60%; inconclusive = no clear call, values can overlap the other calls; inactive = above about -39%
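Screen run at 2 compound doses on HFFs infected with reporter HCMV, MOI 1 PFU/cell. Luciferase activity from cell lysates at 72 h post infection gave inhibition relative to buffer-only and Salinomycin wells.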
MARV entry inh = qHTS for inhibitors of binding or entry into cells for Marburg Virus. Marburg virus pseudotyped entry inhibition, cell reporter. Potency, µM (titrated, usually from 37.8 µM), hits mostly inhibitors. actives 1.8% (n = 300,000); calls by dose curve; tested in HEK293 cells
Large screens that a line does not name were inactive. Shown are actives, neighbours in structure and some others; about 7.9% of the full set was active somewhere.

CC(/C=N/NC(=O)c1cc(-c2ccc(Cl)cc2)nc2ccccc12)=C\c1ccco1	LASV entry inh inconclusive, HCV inhibitor inconclusive, HCMV antiviral -83, MARV entry inh inconclusive
Cc1ccc(Cn2c(C)c(C(=O)NCc3cccc(C(F)(F)F)c3)sc2=O)cc1	none (no result: LASV entry inh, HCV inhibitor, MARV entry inh)
Cc1cccc(C(=O)N2CCCCC2CCN2CCCCC2)c1 (stereo not given)	MARV entry inh inconclusive (no result: HCV inhibitor)
CCOc1ccc(/C=C/C(=O)C(C(N)=O)=C2SCCS2)cc1	HCMV antiviral -73, MARV entry inh inconclusive
Cc1ccc(N2CC(C(=O)NCc3nnnn3-c3ccc(C)c(C)c3)CC2=O)cc1C (stereo not given)	none (no result: HCV inhibitor, MARV entry inh)
CCOc1ccc(NC(=O)Cn2nc(-c3ccncc3)ccc2=O)cc1	none (no result: HCV inhibitor, MARV entry inh)
CCOc1ccc(CNC(=O)C2CCN(C(=O)N3CC(CC)Oc4ccccc43)CC2)cc1 (stereo not given)	none (no result: HCV inhibitor, MARV entry inh)
CN1C(=O)CSc2ccc(NC(=O)NCc3cccnc3)cc21	HCV inhibitor inconclusive, HCMV antiviral -61 (no result: FMDV antiviral)
CCOc1ccc(NC(=O)COc2cccc3cccnc23)cc1S(=O)(=O)N1CCCC1	none (no result: LASV entry inh, HCV inhibitor, MARV entry inh)
CCC(C)C(NC(N)=O)C(=O)Nc1ccc(S(=O)(=O)Nc2ccc(OC)cc2)cc1 (stereo not given)	HCMV antiviral -101.5, MARV entry inh inconclusive
CCCCNC(=O)Nc1ccc([C@@](O)(C(=O)OCC)C(F)(F)F)cc1	none (no result: LASV entry inh, FMDV antiviral, HCV inhibitor, HCMV antiviral)
CCN(CC)c1ccc(C(=O)Nc2ccc3nc(N(CC)CC)cc(C)c3c2)cc1	LASV entry inh inconclusive, HCMV antiviral -67, MARV entry inh 11µM (no result: HCV inhibitor)
Cc1ccc(NC(=O)C2CCN(S(=O)(=O)c3ccc4c(c3)NC(=O)C(C)S4)CC2)cc1C (stereo not given)	LASV entry inh inconclusive, FMDV antiviral inconclusive, HCV inhibitor inconclusive, HCMV antiviral -61.6, MARV entry inh inconclusive
COc1cc(OC)c2nc(-c3cc4c(c(OC)c3)OCCN(C(=O)C(C)c3n[nH]c(=O)c5ccccc35)C4)cc(C)c2c1 (stereo not given)	none (no result: LASV entry inh, HCV inhibitor, HCMV antiviral, MARV entry inh)
COc1ccc(OC)c2c1sc(=NC(=O)C1CC1)n2C	HCV inhibitor 14.1µM (no result: LASV entry inh, MARV entry inh)
COc1ccc(CNC(=O)c2sc(=O)n(Cc3ccc(C)cc3)c2C)cc1OC	FMDV antiviral 25µM (no result: LASV entry inh, HCV inhibitor, MARV entry inh)
Cn1nnnc1Sc1ncnc2scc(-c3ccc[nH]3)c12	FMDV antiviral inconclusive, HCMV antiviral -97.8 (no result: LASV entry inh, HCV inhibitor, MARV entry inh)
Cc1ccc(C(=O)Nc2cccc(-c3nc(CNC(=O)C4(C)CC4)c(C)o3)c2)s1	none (no result: LASV entry inh, HCV inhibitor, HCMV antiviral, MARV entry inh)
Cc1occc1C(=O)Nc1nnc(C(F)(F)F)s1	none
COc1ccc(/C=C/c2nc(C)c(-c3ccccc3)c(=O)[nH]2)cc1OC	HCMV antiviral -65.1 (no result: LASV entry inh, MARV entry inh)
CC(C)[C@H](NC(=O)c1ccc([N+](=O)[O-])cc1Cl)C(=O)N1CCN(C/C=C/c2ccccc2)CC1	LASV entry inh inconclusive, FMDV antiviral inconclusive, HCV inhibitor 14µM, MARV entry inh inconclusive
CCn1cc(C2=NOC(C(=O)Nc3c(C)nn(Cc4ccc(F)cc4)c3C)C2)c(C)n1 (stereo not given)	FMDV antiviral inconclusive, HCV inhibitor inconclusive (no result: LASV entry inh)
CCCC1=Nc2cc(C(=O)NCc3ccccc3)ccc2Sc2ccccc21	LASV entry inh inconclusive, HCMV antiviral inconclusive, MARV entry inh inconclusive (no result: HCV inhibitor)
COC(=O)CSc1nnc(NC(=O)c2ccc3c(c2)OCO3)s1	none (no result: LASV entry inh, MARV entry inh)
COc1ccc(S[C@]2(C(=O)NCC(F)(F)F)CC(=O)N[C@@H]2c2ccc(OC)cc2)cc1	none (no result: LASV entry inh, FMDV antiviral, HCV inhibitor, MARV entry inh)
CCCCNCCOCCSc1ccc(Cl)cc1	HCV inhibitor 7.94µM, MARV entry inh inconclusive
NC(=O)c1ccsc1NC(=O)CSc1nnc(Nc2ccccc2)s1	LASV entry inh inconclusive, FMDV antiviral inconclusive, HCV inhibitor inconclusive, HCMV antiviral -63.1, MARV entry inh inconclusive
Cn1c(=O)[nH]c(=O)c2c1nc(Br)n2CCCSc1nc2ccccc2o1	FMDV antiviral 22µM, HCV inhibitor inconclusive, HCMV antiviral -61, MARV entry inh 8.2µM
CC(C)(O)C1CC[C@@](C)([C@@H]2CC[C@]3(C)[C@H]2[C@H](O)CC2[C@@]4(C)CCC(O)C(C)(C)C4C(OC4OC(CO)C(O)C(O)C4O[C@@H]4OCC(O)C(O)C4O)C[C@]23C)O1 (stereo not given in full)	none (no result: LASV entry inh, MARV entry inh)
COC(=O)CC1c2ccccc2C=C(C=Cc2ccc3c(c2)OCO3)N1C(=O)OC (stereo not given)	LASV entry inh inconclusive (no result: FMDV antiviral, HCV inhibitor, HCMV antiviral)
O=C1CCCC2=C1C(c1ccc(Cl)cc1)C1C(=O)c3ccccc3C1=N2 (stereo not given)	FMDV antiviral inconclusive, HCV inhibitor inconclusive, HCMV antiviral -70, MARV entry inh inconclusive
CC1Cc2cc(S(=O)(=O)NCc3ccc(Cl)cc3)ccc2N1C(=O)C1CCC1 (stereo not given)	none (no result: HCV inhibitor, MARV entry inh)
O=[N+]([O-])/C=C/c1cn(Cc2ccccc2)c2ccccc12	HCMV antiviral -104, MARV entry inh inconclusive
NC(=O)C1CCN(C(=O)C2(NC(=O)Nc3cccc(F)c3)CCCCC2)CC1	LASV entry inh inconclusive
C=C1C(=O)C=C2CN(C(=O)c3ccccc3)[C@@](Cc3ccc(F)cc3)(C(=O)OC)[C@@H]12	LASV entry inh 20.6µM, FMDV antiviral 3.16µM, HCV inhibitor inconclusive, MARV entry inh inconclusive (no result: HCMV antiviral)
Cc1nc(SCC(=O)Nc2sccc2C(N)=O)c2c(C)c(C)sc2n1	FMDV antiviral inconclusive (no result: LASV entry inh, HCV inhibitor, MARV entry inh)
N=c1sc2c(n1Cc1ccccc1)CCCC2	MARV entry inh inconclusive (no result: FMDV antiviral)
COc1ccc(C2c3c(ncn(CCCO)c3=N)Oc3ccc4ccccc4c32)cc1 (stereo not given)	LASV entry inh inconclusive, FMDV antiviral inconclusive, MARV entry inh inconclusive
COC(=O)c1ccc(Cl)cc1NC(=O)NC(C)c1c(-n2cccc2)sc(C)c1C (stereo not given)	none (no result: LASV entry inh, HCV inhibitor)
COC(=O)N/N=C/c1cn(CCCOc2ccccc2)c2ccccc12	LASV entry inh inconclusive, FMDV antiviral inconclusive, HCV inhibitor inconclusive, MARV entry inh 15.8µM
O=C(NCc1ccncc1)c1cc(-c2ccc(Cl)cc2)oc1C(F)(F)F	FMDV antiviral inconclusive, HCV inhibitor 11µM (no result: LASV entry inh, MARV entry inh)
COc1ccc(CCNC(=O)CCn2c(SCC#N)nc3ccccc3c2=O)cc1OC	HCV inhibitor 13µM, MARV entry inh inconclusive
CCOC(=O)CN1C(=O)[C@@]2(C[C@@H](C)C[C@@H](C)O2)c2ccccc21	none (no result: LASV entry inh, FMDV antiviral, HCV inhibitor, HCMV antiviral)
O=C(O)c1cccc(Nc2nc(-c3cccnc3)nc3ccccc23)c1	none
COC(=O)c1ccc2c(=O)n(CCCCCC(=O)N3CCN(c4cc(Cl)ccc4C)CC3)c(=O)[nH]c2c1	LASV entry inh inconclusive, FMDV antiviral 14µM (no result: HCV inhibitor, MARV entry inh)
COc1cccc(NC(=O)CNC(=O)[C@@H]2Cc3ccccc3CN2C(=O)OC(C)(C)C)c1	LASV entry inh inconclusive
CCOC(=O)c1cnc(-n2nc(C)cc2C)nc1NCc1ccccc1	LASV entry inh inconclusive, FMDV antiviral 28µM, HCV inhibitor inconclusive, HCMV antiviral -73, MARV entry inh inconclusive
